Several values for one entry are separate records, joined by “and”; a condition that tells them apart may be missing. Equal values may be shown once. Among all 5,500 compounds or so, about 2,000 (36%) were called active. Roughly 18% stayed inconclusive and do not appear here. Cut-off read from the data, not from the text of the source: active = normalized growth mostly below about 0.91 (no sharp cut-off); inconclusive = no clear call, values can overlap the other calls; inactive = mostly above about 0.92. The list shows a part of the results.
Test: chemical genetic growth profiling, strain panel (AID 1159580);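 note: tested at 20 µM; growth read once vehicle control cultures reached saturation at 30 °C; 1 = growth at the plate median or of vehicle wells; lower values mean less growth of the strain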
Details: S. cerevisiae deletion strains, growth OD

Measured: normalized growth

CC(C)CCCC(C)C1CCC2C3CC(=O)[C@H]4C[C@@H](O)CC[C@]4(C)C3CC[C@]12C (stereo partly drawn)
active: locus YLR262C, strain YPT6 (second series), hits give low values 0.76
inactive: locus YAL021C, strain ccr4, hits give low values 0.997 | locus YAL026C, strain drs2, hits give low values 0.98 | locus YAL030W, strain snc1, hits give low values 1.01 | locus YBL061C, strain skt5, hits give low values 1 | locus YBR009C, strain hhf1, hits give low values 1 | locus YBR021W, strain FUR4, hits give low values 1.06 | locus YBR023C, strain chs3, hits give low values 1 | locus YBR171W, strain sec66, hits give low values 1 | locus YBR229C, strain ROT2, hits give low values 1.02 | locus YBR231C, strain swc5, hits give low values 0.975 | locus YBR279W, strain paf1, hits give low values 1.01 | locus YCL011C, strain gbp2, hits give low values 1.02 | locus YCL016C, strain dcc1, hits give low values 1.01 | locus YCL029C, strain bik1, hits give low values 1.01 | locus YCL061C, strain MRC1, hits give low values 1.01 | locus YCL069W, strain vba3, hits give low values 1.03 | locus YCR088W, strain abp1, hits give low values 1 | locus YDL005C, strain med2, hits give low values 1.01 | locus YDL035C, strain GPR1, hits give low values 1.01 | locus YDL040C, strain nat1, hits give low values 1.01 | locus YDL074C, strain BRE1, hits give low values 1.05 | locus YDL101C, strain DUN1, hits give low values 1.02 | locus YDL185W, strain tfp1, hits give low values 1.07 | locus YDL192W, strain arf1, hits give low values 1.02 | locus YDR001C, strain nth1, hits give low values 1.02 | locus YDR069C, strain doa4, hits give low values 1 | locus YDR101C, strain arx1, hits give low values 1.01 | locus YDR137W, strain rgp1, hits give low values 0.908 | locus YDR150W, strain NUM1, hits give low values 1 | locus YDR159W, strain sac3, hits give low values 0.963 | locus YDR162C, strain NBP2, hits give low values 1.04 | locus YDR195W, strain ref2 1.01 | locus YDR297W, strain sur2, hits give low values 1 | locus YDR318W, strain mcm21, hits give low values 1.01 | locus YDR334W, strain swr1, hits give low values 1.02 | locus YDR335W, strain msn5, hits give low values 1.02 | locus YDR388W, hits give low values 1.01 | locus YDR392W, strain spt3, hits give low values 0.942 | locus YDR502C, strain sam2, hits give low values 1.01 | locus YEL003W, strain gim4, hits give low values 1.01 | locus YEL037C, strain rad23, hits give low values 1 | locus YEL061C, strain CIN8 (second series), hits give low values 1.01 | locus YEL061C, strain CIN8, hits give low values 1 | locus YER015W, strain faa2, hits give low values 1 | locus YER016W, strain bim1, hits give low values 1.01 | locus YER110C, hits give low values 1 | locus YER111C, strain swi4, hits give low values 1 | locus YER155C, strain BEM2 (second series), hits give low values 1.07 | locus YER155C, strain BEM2, hits give low values 0.997 | locus YER167W, strain BCK2, hits give low values 1.03 | locus YFR010W, strain ubp6, hits give low values 1.02 | locus YGL078C, strain dbp3, hits give low values 1.01 | locus YGL086W, strain mad1, hits give low values 1.03 | locus YGL167C, strain pmr1, hits give low values 0.998 | locus YGL173C, strain kem1, hits give low values 1 | locus YGL227W, strain vid30, hits give low values 1.01 | locus YGL240W, strain doc1, hits give low values 0.904 | locus YGL248W, strain PDE1, hits give low values 1.01 | locus YGL253W, strain hxk2, hits give low values 1.02 | locus YGR135W, strain pre9, hits give low values 1 | locus YGR252W, strain gcn5, hits give low values 1.06 | locus YHR013C, strain ard1, hits give low values 1.01 | locus YHR027C, strain rpn1, hits give low values 1.01 | locus YHR030C, strain SLT2, hits give low values 1.02 and 1.05 | locus YHR079C, strain IRE1 (second series), hits give low values 0.99 | locus YHR079C, strain IRE1, hits give low values 1.04 | locus YHR094C, strain hxt1, hits give low values 1.01 | locus YHR129C, strain ARP1, hits give low values 1.02 | locus YHR142W, strain chs7, hits give low values 1.04 | locus YHR200W, strain rpn10, hits give low values 1.03 | locus YIL066C, strain RNR3, hits give low values 1.04 | locus YIL073C, strain SPO22, hits give low values 1.05 | locus YIL125W, strain kgd1, hits give low values 0.998 | locus YIR030C, strain dcg1, hits give low values 1.01 | locus YJL092W, strain hpr5, hits give low values 1.02 | locus YJL095W, strain BCK1 (second series), hits give low values 1.01 | locus YJL095W, strain BCK1, hits give low values 1.03 | locus YJL115W, strain asf1, hits give low values 0.991 | locus YJL129C, strain trk1, hits give low values 1.04 | locus YJL134W, strain LCB3, hits give low values 1.01 | locus YJL154C, strain vps35, hits give low values 1.02 | locus YJL164C, strain tpk1, hits give low values 1.01 | locus YJL166W, strain qcr8, hits give low values 1.06 | locus YJL168C, strain set2, hits give low values 1 | locus YJL187C, strain SWE1 (second series), hits give low values 1.01 | locus YJL187C, strain SWE1, hits give low values 1.02 | locus YJR043C, strain POL32, hits give low values 1.05 | locus YJR066W, strain TOR1, hits give low values 0.998 | locus YKL009W, strain mrt4, hits give low values 1.01 | locus YKL068W, hits give low values 1.02 | locus YKL085W, strain MDH1 (second series), hits give low values 1.01 | locus YKL085W, strain MDH1, hits give low values 1.01 | locus YKL160W, strain elf1, hits give low values 1.02 | locus YKL190W, strain CNB1, hits give low values 1.02 | locus YKR001C, strain vps1, hits give low values 1.02 | locus YKR026C, strain gcn3, hits give low values 1 | locus YKR091W, strain srl3, hits give low values 1.01 | locus YLL001W, strain dnm1, hits give low values 0.982 | locus YLL026W, hits give low values 0.999 | locus YLL041C, strain sdh2, hits give low values 1.01 | locus YLR027C, strain aat2, hits give low values 0.99 | locus YLR039C, strain RIC1, hits give low values 0.767 | locus YLR058C, strain SHM2, hits give low values 1.01 | locus YLR102C, strain apc9, hits give low values 1.01 | locus YLR113W, strain HOG1, hits give low values 0.986 | locus YLR221C, strain rsa3, hits give low values 0.991 | locus YLR258W, strain gsy2, hits give low values 0.994 | locus YLR262C, strain YPT6, hits give low values 0.831 | locus YLR268W, strain sec22, hits give low values 1.03 | locus YLR320W, strain mms22, hits give low values 1.02 | locus YLR330W, strain CHS5, hits give low values 1.01 | locus YLR342W, strain FKS1 (second series), hits give low values 1.02 | locus YLR342W, strain FKS1, hits give low values 1.01 | locus YLR357W, strain rsc2, hits give low values 1.04 | locus YLR370C, strain arc18, hits give low values 1.02 | locus YLR371W, strain rom2, hits give low values 1 | locus YLR384C, strain iki3, hits give low values 0.99 | locus YLR418C, strain cdc73, hits give low values 1.08 | locus YML016C, strain PPZ1, hits give low values 0.995 | locus YML032C, strain rad52, hits give low values 1 | locus YML120C, strain ndi1, hits give low values 1.02 | locus YML124C, strain tub3, hits give low values 1 | locus YMR058W, strain fet3, hits give low values 1.01 | locus YMR078C, strain ctf18, hits give low values 1.04 | locus YMR125W, strain sto1, hits give low values 1.02 | locus YMR129W, hits give low values 1 | locus YMR205C, strain PFK2, hits give low values 1.02 | locus YMR223W, strain ubp8, hits give low values 1.01 | locus YMR231W, strain pep5, hits give low values 1.02 | locus YMR307W, strain GAS1, hits give low values 1.12 | locus YNL067W, strain RPL9B, hits give low values 1.03 | locus YNL071W, strain lat1, hits give low values 1.02 | locus YNL183C, strain NPR1, hits give low values 1 | locus YNL209W, strain ssb2, hits give low values 1.01 | locus YNL233W, strain BNI4, hits give low values 1.04 | locus YNL248C, strain rpa49, hits give low values 1 | locus YNL250W, strain rad50, hits give low values 1 | locus YNL271C, strain bni1, hits give low values 1 | locus YNL298W, strain CLA4, hits give low values 1.01 | locus YNL307C, strain MCK1, hits give low values 1.04 | locus YNL322C, strain KRE1 (second series), hits give low values 1.01 | locus YNR049C, strain mso1, hits give low values 1 | locus YNR052C, strain pop2, hits give low values 0.997 | locus YOL006C, strain TOP1, hits give low values 1.14 | locus YOL012C, strain htz1 1.15 | locus YOL147C, strain pex11, hits give low values 1.01 | locus YOR001W, strain rrp6, hits give low values 0.969 | locus YOR061W, strain CKA2, hits give low values 1.02 | locus YOR069W, strain VPS5, hits give low values 1 | locus YOR070C, strain gyp1, hits give low values 0.989 | locus YOR080W, strain dia2, hits give low values 0.998 | locus YOR083W, strain WHI5, hits give low values 1.02 | locus YOR106W, strain vam3, hits give low values 1.02 | locus YOR136W, strain idh2, hits give low values 1 | locus YOR144C, strain elg1, hits give low values 1 | locus YOR184W, strain ser1, hits give low values 1.04 | locus YOR231W, strain MKK1, hits give low values 1.02 | locus YOR265W, strain rbl2, hits give low values 1 | locus YOR270C, strain vph1, hits give low values 1.04 | locus YOR290C, strain snf2, hits give low values 1.03 | locus YOR316C, strain cot1, hits give low values 1 | locus YPL051W, strain arl3, hits give low values 0.985 | locus YPL055C, strain LGE1, hits give low values 1.07 | locus YPL078C, strain atp4, hits give low values 1.02 | locus YPL106C, strain sse1, hits give low values 1.02 | locus YPL240C, strain hsp82, hits give low values 1.01 | locus YPL256C, strain CLN2, hits give low values 1.04 | locus YPR119W, strain clb2, hits give low values 1 | locus YPR141C, strain kar3, hits give low values 1.01 | locus YPR163C, strain tif3, hits give low values 1.01 | locus YPR167C, strain met16, hits give low values 0.995 | strain wtn01, hits give low values 1.03

Reference: PubChem BioAssay AID1159580 (chemical genetic matrix, 2015)
